# According to the OligoGym collection:
# What was measured:
# Assay in all cases: pooled miR-30 sensor sort-seq; sequence = guide strand
# Conditions in all cases: shRNA
# HIC1 = biological target: HIC1
# HIP1R = biological target: HIP1R
# HINT3 = biological target: HINT3
# HHATL = biological target: HHATL
# HIST1H4A = biological target: HIST1H4A
# HIST2H3A = biological target: HIST2H3A
# HS6ST1 = biological target: HS6ST1
# HSPA1A = biological target: HSPA1A
# IBTK = biological target: IBTK
# HSPA1L = biological target: HSPA1L
# ICAM4 = biological target: ICAM4
# IKBKAP = biological target: IKBKAP
# IKBKG = biological target: IKBKG
# IL10 = biological target: IL10
# IKBKB = biological target: IKBKB
# IL13RA1 = biological target: IL13RA1
# IL12RB2 = biological target: IL12RB2
# IL16 = biological target: IL16
# Further: reference of the scale not given here.
sequence,measurement,setting,value
TTGCGTTGCTGTGCGAACTTGC,sensor-assay potency score (higher = more potent),HIC1,-0.297
TTGAAGTACAGCATGTCGGAGG,sensor-assay potency score (higher = more potent),HIP1R,-0.0916
TTGAGGTGGAAGGAGATCTTGG,sensor-assay potency score (higher = more potent),HIP1R,-0.812
TTGAACAGGAGCTTGACCGTGT,sensor-assay potency score (higher = more potent),HIP1R,0.954
TTGAGCTGTCGGAAAACTGATT,sensor-assay potency score (higher = more potent),HIP1R,-1.02
TCTTAGGAAACAGACATTCAGA,sensor-assay potency score (higher = more potent),HINT3,-1.03
TAACTGACTACTTACTGAGAAA,sensor-assay potency score (higher = more potent),HINT3,-1.61
TAGAAGTTGTACTTGAGCAGGT,sensor-assay potency score (higher = more potent),HHATL,0.918
TACACAGCATACATCCAGGAGC,sensor-assay potency score (higher = more potent),HHATL,-1.03
TTTTCCAACAGTTACCATGTTC,sensor-assay potency score (higher = more potent),HINT3,-0.723
TTCTACTTGATCTTTCCTTAGA,sensor-assay potency score (higher = more potent),HINT3,-0.545
TAGTCGTCGCCGTCGCCGCCCG,sensor-assay potency score (higher = more potent),HIC1,-0.822
TACACATATTTGCAAAGCCAGT,sensor-assay potency score (higher = more potent),HHATL,-1.98
TTCAGCTGCTCAGAGCTGGGGA,sensor-assay potency score (higher = more potent),HIC1,-0.306
ATGTTGTCACGCAACACCTTGC,sensor-assay potency score (higher = more potent),HIST1H4A,-1.02
TCTCCTCGTAGATCAGACCAGA,sensor-assay potency score (higher = more potent),HIST1H4A,-0.957
TCTCGCGTACCAGCCGCTGGAA,sensor-assay potency score (higher = more potent),HIST2H3A,-1.89
TAATGGTCACGCGCTTGGCGTG,sensor-assay potency score (higher = more potent),HIST2H3A,-1.65
ATGAGCATGAAGCACACCGAGC,sensor-assay potency score (higher = more potent),HS6ST1,-1.78
TTGTCGGCCTCGCTGATCTTGC,sensor-assay potency score (higher = more potent),HSPA1A,-1.46
TAACACAGACTGTAGCTCCATC,sensor-assay potency score (higher = more potent),IBTK,-0.515
TAATACAACAGTATGATCCTTA,sensor-assay potency score (higher = more potent),IBTK,1.02
TTGACACTTGTCCAGCACCTTC,sensor-assay potency score (higher = more potent),HSPA1A,-1.05
TTCAACATTGCAAACACAGGAA,sensor-assay potency score (higher = more potent),HSPA1A,0.422
TTTATATTTCTCAGCATCCAGA,sensor-assay potency score (higher = more potent),HSPA1L,-0.719
TAAACAGCTTCTCTAGTCCATA,sensor-assay potency score (higher = more potent),IBTK,-1.24
TTCTTGAACATAGTTTCCGAAT,sensor-assay potency score (higher = more potent),IBTK,-1.25
TTGAGCTGCACTGACTTCCCCG,sensor-assay potency score (higher = more potent),ICAM4,0.304
TTGAGCTTGATTACTTTTGTAA,sensor-assay potency score (higher = more potent),IBTK,0.24
TAAGTCCAGCAATCACACCTGC,sensor-assay potency score (higher = more potent),HSPA1L,-0.0929
TTTCTCAGCATCCAGAACCATG,sensor-assay potency score (higher = more potent),HSPA1L,-1.49
TATTCCTCTTTTTCTCGCTCAG,sensor-assay potency score (higher = more potent),ICAM4,-0.694
TTTGCTTTCTTGAACATAGTTT,sensor-assay potency score (higher = more potent),IBTK,-0.494
TTTTTCTCGCTCAGCCGGCATA,sensor-assay potency score (higher = more potent),ICAM4,-1.31
TAGGCGGTGATCCTGGAGGTGG,sensor-assay potency score (higher = more potent),ICAM4,-1.35
TTAGTCAATACCATCGAAGAGA,sensor-assay potency score (higher = more potent),HSPA1L,-1.19
TAAGCCAATCTAACACTCCTTT,sensor-assay potency score (higher = more potent),IBTK,0.0727
TAGGGTTACACATCTGCTCCAA,sensor-assay potency score (higher = more potent),HSPA1L,0.367
TAGAGTTTTGTGATGATAGGGT,sensor-assay potency score (higher = more potent),HSPA1L,0.798
TTATCTTGAATATACAGACTAA,sensor-assay potency score (higher = more potent),IBTK,-0.465
AACTTAGTCAATACCATCGAAG,sensor-assay potency score (higher = more potent),HSPA1L,-0.727
TTGCACTATACATTGCTGCAAA,sensor-assay potency score (higher = more potent),IBTK,-0.722
TTGGTTGTCAGAGTAGGTGGTG,sensor-assay potency score (higher = more potent),HSPA1L,0.316
AAATTGAGAACTGACAAACAGA,sensor-assay potency score (higher = more potent),HSPA1A,-0.814
TTCTTAGCACATTAAGTCCAGC,sensor-assay potency score (higher = more potent),HSPA1L,-0.826
TTTATCAGACTCACTAATCTTG,sensor-assay potency score (higher = more potent),HSPA1L,0.0614
TAGCCCACCGGGAACACTGTAG,sensor-assay potency score (higher = more potent),ICAM4,-0.579
TAAAAAGAAGAAATAGTCGTAA,sensor-assay potency score (higher = more potent),HSPA1A,0.289
TCGTAGGTCAAGGTCACGTTGG,sensor-assay potency score (higher = more potent),ICAM4,-0.884
TTAAAAAGAAGAAATAGTCGTA,sensor-assay potency score (higher = more potent),HSPA1A,0.533
TTCATAGCTAGGCACTTGCATA,sensor-assay potency score (higher = more potent),ICAM4,-1.17
TCAACATTGCAAACACAGGAAA,sensor-assay potency score (higher = more potent),HSPA1A,-1.05
TTGTCCAGCACCTTCTTCTTGT,sensor-assay potency score (higher = more potent),HSPA1A,0.221
TAGCATAGCAGCATTCTTCAGG,sensor-assay potency score (higher = more potent),IBTK,-0.0417
TCTTCTTGCACTGATAGTCTGC,sensor-assay potency score (higher = more potent),IBTK,-0.142
TAATCTTGCCCTTCAAACCTTC,sensor-assay potency score (higher = more potent),HSPA1L,-0.52
TAAACTGTAAACAAGACAGTTT,sensor-assay potency score (higher = more potent),IBTK,-0.0719
TTCTCTTATGATCAAACTCATC,sensor-assay potency score (higher = more potent),HSPA1L,-1.68
TACTAGGAAATGCAAAGTCTTG,sensor-assay potency score (higher = more potent),HSPA1A,-1.4
TATAACTTCAGAGCTTCGTTAT,sensor-assay potency score (higher = more potent),IKBKAP,-0.855
TCGTATTCTTGGAAGAGCTGGT,sensor-assay potency score (higher = more potent),IKBKG,0.277
TGTGGTTGTCGTATTCTTGGAA,sensor-assay potency score (higher = more potent),IKBKG,0.455
TCTTCGTGACATCTTCTTCTTT,sensor-assay potency score (higher = more potent),IKBKAP,-0.422
TATTTGTCTATAGTAAACCGCT,sensor-assay potency score (higher = more potent),IKBKAP,-0.467
ATTAAAGGCATTCTTCACCTGC,sensor-assay potency score (higher = more potent),IL10,-0.126
TTCGCTAACAACAATGTCCACC,sensor-assay potency score (higher = more potent),IKBKB,-0.709
TTTGCTGTACTCCCTCTGCAGC,sensor-assay potency score (higher = more potent),IKBKG,-0.913
TTATCGATCACCTCCTGTTTGG,sensor-assay potency score (higher = more potent),IKBKG,-0.717
TTTGAATTGGACACTGTCCAGT,sensor-assay potency score (higher = more potent),IKBKB,-0.0592
TGAAAGAAAGTCTTCACTCTGC,sensor-assay potency score (higher = more potent),IL10,0.368
TTGAATATCCCTGAACTCCAGG,sensor-assay potency score (higher = more potent),IKBKAP,-0.562
TTGCACATGAGGAACTCCTTCT,sensor-assay potency score (higher = more potent),IKBKG,0.171
TTGCTTGCTCCTCTAGGTCGTC,sensor-assay potency score (higher = more potent),IKBKB,-0.796
TAGCATCGCAGACAAGGTCTAT,sensor-assay potency score (higher = more potent),IKBKAP,-0.408
TAAGTCCACAATGTCGGTCTGC,sensor-assay potency score (higher = more potent),IKBKB,-0.424
TAACAACAAGTTGTCCAGCTGA,sensor-assay potency score (higher = more potent),IL10,0.191
TTCAGTTTGCTGTACTCCCTCT,sensor-assay potency score (higher = more potent),IKBKG,-0.286
TCACAATCTTGTGCTGCTCGGC,sensor-assay potency score (higher = more potent),IKBKG,-0.555
TTGCAGTAGAATTGGGACCTAG,sensor-assay potency score (higher = more potent),IKBKAP,-0.443
TTCCTCATGTCCTCGATCCTGG,sensor-assay potency score (higher = more potent),IKBKG,-0.0606
AAGAAAGTCTTCACTCTGCTGA,sensor-assay potency score (higher = more potent),IL10,0.0469
TTGATGAAGATGTCAAACTCAC,sensor-assay potency score (higher = more potent),IL10,-0.225
TAAGTTTAAGATGTCATCCAGG,sensor-assay potency score (higher = more potent),IKBKB,-0.453
TTTGTCTATAGTAAACCGCTGA,sensor-assay potency score (higher = more potent),IKBKAP,-0.157
TTCTATAATATCCAGTCTGTTA,sensor-assay potency score (higher = more potent),IKBKAP,-1.24
TTTCCTGATTGTGCCATCGGAT,sensor-assay potency score (higher = more potent),IKBKB,-0.945
TTCTGAACCAATGAGCACCGTC,sensor-assay potency score (higher = more potent),IKBKAP,-0.483
TTTTGTGTATTAACCTCTGTTC,sensor-assay potency score (higher = more potent),IKBKB,-0.501
TTGTCTATAGTAAACCGCTGAT,sensor-assay potency score (higher = more potent),IKBKAP,-0.619
TACGTCCTGATCTGCTGCCGGG,sensor-assay potency score (higher = more potent),IKBKG,-1.55
TTAGTGGCAGCCTCCAAGCGAC,sensor-assay potency score (higher = more potent),IKBKG,-1.14
TTGCTCGCTGTACTTCTCCAGG,sensor-assay potency score (higher = more potent),IKBKB,-0.598
TAGTCTCCTGTACAGCTCCCTT,sensor-assay potency score (higher = more potent),IKBKB,-1.81
TTGAAAACTTCACCGTTCCATT,sensor-assay potency score (higher = more potent),IKBKB,-0.697
TTTGAGATCTTCCAGCTGCATT,sensor-assay potency score (higher = more potent),IKBKG,-1.36
TCTTCTTCCGTCTGTAACCAGC,sensor-assay potency score (higher = more potent),IKBKB,-1.13
TTCTTCTGTTGATCTTTGGTGG,sensor-assay potency score (higher = more potent),IKBKAP,-0.174
TTGCTCCTCTAGGTCGTCCAGC,sensor-assay potency score (higher = more potent),IKBKB,-1.32
TTGGAAATGCAGAAGCTCCTCG,sensor-assay potency score (higher = more potent),IKBKG,0.49
TAATTCATTAACATCTACCAGA,sensor-assay potency score (higher = more potent),IKBKAP,-0.538
TTCCATGTCCATATTACTGTGC,sensor-assay potency score (higher = more potent),IL13RA1,-0.274
TTGTACAGGATTAACTTGTTAC,sensor-assay potency score (higher = more potent),IL12RB2,-0.744
AACAACAAGTTGTCCAGCTGAT,sensor-assay potency score (higher = more potent),IL10,0.182
TGATTCACCATTGAGCTCCAGA,sensor-assay potency score (higher = more potent),IL16,-0.0119
TTGATTCTTCTGTCAAACTTGT,sensor-assay potency score (higher = more potent),IL12RB2,0.0343
TTGAATTTGCTGCAGACACAGC,sensor-assay potency score (higher = more potent),IL12RB2,-0.876
TTGTTCAAAACTGGAATCCTTC,sensor-assay potency score (higher = more potent),IL13RA1,-0.391
TTTCACAGGGAAGAAATCGATG,sensor-assay potency score (higher = more potent),IL10,-0.836
TTGGTCTCGAAGTTCCCGCAGC,sensor-assay potency score (higher = more potent),IL16,-0.85
TTTGTTCTGAGGCTGCTCCTTT,sensor-assay potency score (higher = more potent),IL16,0.156
TTCTTATCTTGTTTGTCGCCAA,sensor-assay potency score (higher = more potent),IL13RA1,-0.0977
TTAGCTGTAGAGTATACTCAGT,sensor-assay potency score (higher = more potent),IL12RB2,-0.26
TACAGAGTCGGTTTCCTCCTTG,sensor-assay potency score (higher = more potent),IL13RA1,0.15
TTGACTCTTATTCTGACTGTGT,sensor-assay potency score (higher = more potent),IL13RA1,0.685
TTGTCTACTGTAGTCAATGTGC,sensor-assay potency score (higher = more potent),IL12RB2,-0.32
TTTCTTATCTTGTTTGTCGCCA,sensor-assay potency score (higher = more potent),IL13RA1,0.315
TACCAGACATCTAACATCCCAG,sensor-assay potency score (higher = more potent),IL12RB2,-0.395
TTAACAACAAGTTGTCCAGCTG,sensor-assay potency score (higher = more potent),IL10,-0.0308
ATCTTCTCCAGTGTCACCGTGC,sensor-assay potency score (higher = more potent),IL16,-0.369
TTCTCCAGTGTCACCGTGCAGA,sensor-assay potency score (higher = more potent),IL16,-0.677
